Screening results: PubChem BioAssay, Sanford-Burnham Center for Chemical Genomics
CYP2C9 inh = blocks human cytochrome P450 2C9 | 96,000 tested, 20% active | P11712 | CYP2C9 Supersomes, luciferin-H conversion, luminescence | inhibition, % at 5 µM;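 active = blocking of liver enzyme CYP2C9 beyond about 50% at 5 µM, limit read from the data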
CD11b adhes enh = increases human CD11b/CD18 adhesion to fibrinogen. K562 CD11b/CD18 adhesion to fibrinogen, ATPlite luminescence. activation, % at 10 µM. 93,000 tested, 0.07% active;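 active = 10 µM primary screen giving 50% or more activity, confirmed by 40% or more on retest at that dose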
CYP2C19 act = increases human CYP2C19 enzyme activity | P33261 | recombinant CYP2C19, luciferin-H EGE luminescence; active compounds read high; 0 = fully inhibited enzyme, 1 = untreated enzyme | activation factor at 5 µM | 96,000 tested, under 10 active;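 active = activation factor of at least 2 at 5 µM in the primary screen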;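 also: 0 = wells with 2.5 mM tranylcypromine and 1 = vehicle-only wells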
CYP2C9 activ = CYP2C9 (human) activation; P11712; recombinant CYP2C9, luciferin-H conversion, luminescence; active compounds read high; factor 1 = untreated enzyme, 0 = blocked; activation factor at 5 µM; 96,000 tested, 1.4% active;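 active = activation factor of 2 or more for CYP2C9 at a 5 µM dose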;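 also: 0 = sulfaphenazole-blocked wells and 1 = vehicle-only wells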
CYP2C19 inh = blocks human cytochrome P450 2C19; P33261; CYP2C19 Supersomes, luciferin-H EGE luminescence, 30 min; inhibition, % at 5 µM; 96,000 tested, 21% active;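 active = CYP2C19 inhibition above a set limit at 5 µM in the primary screen, cut at about 50% in these data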;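 also: plate controls were negative control wells for no effect and 2.5 mM tranylcypromine positive control for full effect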
CD11b adhes inh = inhibitors of human CD11b/CD18 binding to fibrinogen | 93,000 tested, 0.54% active | inhibition, % at 10 µM | K562 CD11b/CD18 adhesion to fibrinogen, ATPlite luminescence; Mn2+ added to activate the integrin | P05107+P11215;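 active = primary inhibition of 50% or more at 10 µM, then 40% or more on retest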
* = called active by the depositor; / = no result given. Compounds with a hit are over-represented: about 28% of the library has one in this group of screens.

SMILES	CYP2C9 inh	CD11b adhes enh	CYP2C19 act	CYP2C9 activ	CYP2C19 inh	CD11b adhes inh
Cc1ccc(-n2nc(C)c(NS(=O)(=O)c3ccccc3)c2C)cc1C	96*	-3	0.6	0	42	-5
COc1cccc(CNC(=O)CCNS(=O)(=O)c2cccs2)c1	6	0	0.1	0.9	90*	-16
CCNC(=O)/C=C1\NC(C)(C)Cc2c1ccc1ccccc21	90*	-1	0.2	0.1	83*	5
O=C1c2ccccc2S(=O)(=O)N1CC1CC(c2ccccc2)=NO1 (centres undefined)	81*	-4	0.2	0.2	82*	-8
CC(=O)Nc1ccc(-c2cc(NC(C)=O)n(-c3ccccc3)n2)cc1	19	-4	0.7	0.8	29	3
Cc1cc(NCCCN)nc(-c2ccccc2O)n1	25	-2	0.9	0.7	10	10
CC(=O)Nc1ccc(S(=O)(=O)NCc2ccc3[nH]c(C)cc3c2)cc1	85*	-2	0.6	0.2	44	-10
COc1ccc(C(=O)/C=C/c2cn(CN3CCN(C)CC3)c3ccccc23)cc1	68*	-2	0.3	0.3	67*	12
Cc1[nH]c2ccc(C(=O)OCCN(C)C)cc2c1C	23	0	0.1	0.8	86*	-14
CCSc1nc2ccccc2n1CC(=O)OC	-21	2	1.1	1.2	-6	-12
CSc1ccc(-c2nc3cnccn3c2Nc2ccc3c(c2)OCO3)cc1	88*	0	0	0.1	96*	4
COc1cccc(OC)c1OCCCSc1nc(C)cc(=O)[nH]1	1	1	1	1	3	6
COCCn1c(SCC(=O)Nc2cc(C)on2)nnc1-c1c[nH]c2ccccc12	75*	2	0.5	0.3	55*	-7
Clc1ccccc1C1=Nn2c(nnc2-c2ccncc2)SC1	72*	-3	0.4	0.3	61*	-7
O=C(Nc1nc2ccc(S(=O)(=O)N3CCCCC3)cc2s1)C1CCCO1 (centres undefined)	77*	2	0.9	0.2	7	8
O=S(=O)(c1ccc2nc(Cc3ccccc3)[nH]c2c1)N1CCOCC1	47	-1	0.6	0.5	36	-2
CC(/C=N/n1c(-c2ccco2)n[nH]c1=S)=C\c1ccccc1	/	10	/	/	/	-8
O/N=C(\c1ccc(Cl)cc1)c1cc2ccccc2o1	36	3	0.9	0.6	15	-4
O=C(Nc1ccc(Br)cc1F)C1CCN(c2nnc(-n3cccc3)s2)CC1	0	10	1.1	1	-5	-9
O=C(Nc1ccc2c(c1)CCC2)C1CCN(c2c3c(nc4ncnn24)CCC3)CC1	20	1	0.9	0.8	12	8
CCOC(=O)C1=C(CN2c3ccccc3CC2C)NC(=O)NC1c1ccccc1 (centres undefined)	20	1	0.7	0.8	34	-5
Cc1ccc(Cn2c3ccccc3c3cn[nH]c(=O)c32)cc1	18	-2	1	0.8	-1	34
CCOc1ccc2ccccc2c1/C=N/n1cncn1	58*	5	0.5	0.4	49	-11
CCOc1cc(S(=O)(=O)N2CCC(C(N)=O)CC2)ccc1F	-10	-4	1.1	1.1	-7	3
Nc1scc2c(C(=O)N/N=C/c3ccc(Cl)cc3)nn(-c3ccccc3)c(=O)c12	54*	19	0.9	0.5	6	-15
SMILES	CYP2C9 inh	CD11b adhes enh	CYP2C19 act	CYP2C9 activ	CYP2C19 inh	CD11b adhes inh
Nc1ccccc1C(=O)Nc1cccc(C(=O)O)c1	14	-1	0.4	0.9	59*	3
Cc1cc(C(=O)NCCCN2CCN(C3CCCCC3)CC2)n(-c2ccccc2)n1	-6	6	1.1	1.1	-12	6
O=C(NNS(=O)(=O)c1ccccc1)c1cnn(-c2ccccc2)c1-n1cccc1	47	/	0.8	0.5	24	/
O=C(c1ccc(-c2ccc(Cl)cc2)o1)N1CCN(c2ccc([N+](=O)[O-])cc2Cl)CC1	92*	4	0.3	0.1	70*	-14
O=C(Nc1ccc(O)c(-c2nc3ccccc3o2)c1)C1(c2ccc(Br)cc2)CCCC1	/	-1	/	/	/	-30
Cc1ccc(N(CC(O)Cn2c3ccccc3c3ccccc32)S(C)(=O)=O)cc1 (centres undefined)	96*	-4	0.1	0	94*	11
Cn1c(CCCOc2ccc(Cl)cc2Cl)nnc1SCC(=O)Nc1cccc(F)c1	/	2	/	/	/	6
COC(=O)c1c(C(=O)OC)c(-c2cccc(C)c2)n2c1CS(=O)(=O)C2	3	2	1	1	1	-16
CCc1nc2cc(CC(=O)O)ccc2o1	20	/	1	0.8	-3	/
O=C(NNS(=O)(=O)c1ccc(Cl)cc1)c1cnn(-c2ccccc2)c1-n1cccc1	64*	/	0.8	0.4	23	/
CCn1ncc(/C=N/N=C2\CCC3C4CCc5cc(O)ccc5C4CCC23C)c1C (centres undefined)	80*	-2	0.5	0.2	48	8
Brc1ccc(C2C3=C(Nc4ncnn42)c2ccccc2OC3c2ccncc2)cc1 (centres undefined)	89*	-3	0.4	0.1	55*	-2
Cc1ccc(-c2cc(C(=O)Nc3c(C#N)cnn3C)no2)cc1	56*	1	1.2	0.4	-15	2
COC(=O)c1cc(=O)n(CCc2ccc(OC)c(OC)c2)c(=Nc2ccc(F)c(Cl)c2)s1	76*	2	0.4	0.2	57*	1
CCOC(=O)c1cc2c(ccn2C)n1CC(=O)N1CCN(c2ccccc2OC)CC1	38	-4	0.3	0.6	69*	-4
CN(C)CCCNS(=O)(=O)c1ccc(Oc2ncc(C(F)(F)F)cc2Cl)cc1	-3	-2	0.9	1	9	2
COc1ccc(OC)c(CNC(=O)CCN2C(=O)COc3ccccc32)c1	-34	2	0.3	1.3	70*	-19
CC1(C)Cc2c(C#N)c(SCCOc3ccccc3)nc(N3CCOCC3)c2CO1	99*	7	0.1	0	89*	-30
COCCNCC(=O)C12CC3CC(CC(C3)C1)C2	-8	4	0.8	1.1	25	0
O=S(=O)(Nc1ccc(Oc2ncccn2)c(Cl)c1)c1ccc(Cl)cc1	99*	-1	0	0	99*	-2
COc1ccccc1N1CCN(C(=O)c2sc3nc(-c4ccccc4)cn3c2C)CC1	80*	8	0.7	0.2	30	15
